Consider 14 compounds from PubChem BioAssay (NCATS).

Molecules are shown by their SMILES. Values joined by “and” are separate entries in the source; they are usually repeats but may differ in a detail not shown here. Equal entries are not always repeated. Records with an inconclusive call do not appear. Some structures have more than one record in an assay (separate samples or runs), and their calls can disagree. Active and inactive are the calls of the source. Unless noted, the call rests on the fitted dose curve. Peptide text beside a SMILES is read from it.

Test [1] can be described thus: AP1 Signaling Pathway (AID 357; active means well fitted curve in either direction with a large enough effect, not every such curve was filed as active;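 further: ME-180 reporter cells stimulated with EGF at its EC50 level; on the % scale 0 is the no-effect control and ±100 the full control effect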). Conditions: ME-180 AP-1-bla reporter, EGF-induced, beta-lactamase ratio, 5 h; series mostly up to 17.2 µM. Summed up: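 First, ME-180 AP-1-bla cells were cultured overnight at 37 °C in low-serum Opti-MEM. Next, titrated compounds with EC50 EGF were incubated 5 hours. Finally, CCF4 was added for 2.5 hours and the 460/530 nm ratio recorded.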

Test [2] concerns the target Cytochrome P450 1A2 (Homo sapiens) (UniProt P05177). Put plainly: p450-cyp1a2 (AID 410). Further: potency means the concentration at half of the fitted maximal effect.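 On activity change, negative = inhibition: -100% = full effect of reference inhibitor.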 As to conditions: recombinant CYP1A2, luciferin-ME demethylation, luminescence; series mostly up to 57 µM. The method, boiled down:
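O-Demethylation of luciferin 6' methyl ether by human CYP1A2 is monitored as luciferase luminescence. Substrate sits at Km (100uM); enzyme is 20nM. Values are scaled to 57 uM furafylline as maximal inhibition.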

A short description of test [3]: NFAT Signaling Pathway (AID 444; active means well fitted curve in either direction with a large enough effect, not every such curve was filed as active;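 further: carbachol stimulus at about its EC50 of 1 µM final; on the % scale 0 is the no-effect control and ±100 the full control effect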). As to conditions: Jurkat NFAT-bla M1, carbachol, beta-lactamase ratio, 5 h. The method, boiled down: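 Jurkat cells with NFAT-driven β-lactamase reporter and co-expressed M1 receptor, stimulated with carbachol (final 1 uM, ~EC50), compound titration, 5 h at 37 °C. CCF4 loaded 1 h at RT; 460/530 nm ratio gave %activity and AC50.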

A short description of test [4]: Stat Signaling Pathway (AID 446; active means well fitted curve in either direction with a large enough effect, not every such curve was filed as active;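 further: ME-180 cervical cancer cells given 40 pM IL-6 alongside compound; SIE-controlled beta-lactamase reporter measured as 460/530 nm FRET emission ratio; on the % scale 0 is the no-effect control and ±100 the full control effect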). As to conditions: ME-180 (cervical carcinoma) SIE beta-lactamase reporter, IL-6 stimulated, 5 h; series mostly up to 17.2 µM. The method, boiled down: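 Emission at 460 and 530 nm (excitation 405 nm) reports SIE-controlled beta-lactamase in ME-180 cells. Cells received compound with 40 pM IL-6 for 5 hrs at 37 C; data scaled between 300 pM IL-6 and 125 nM JAK-inhibitor controls.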

Test [5] can be described thus: Cell Viability - BJ (AID 421).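 Further: potency means the concentration at half of the fitted maximal effect; cells exposed to compound for 40 hours at 37 °C before readout.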 As to conditions: BJ fibroblast viability, qHTS. Summed up: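 Cytotoxicity in human BJ foreskin fibroblasts is scored as loss of cellular ATP after a 40-hour exposure, measured by luciferase luminescence. Controls are DMSO and 100 uM tamoxifen.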
Test [6] in a line: Cell Viability - Hek293 (AID 427;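 active means compounds whose dose-response curve shows a full or clear partial loss of cell viability, called from curve shape rather than a numeric limit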;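 further: potency means the concentration at half of the fitted maximal effect; cells exposed to compound for 40 hours at 37 °C before reading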). Conditions: qHTS. Summed up:
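qHTS, human embryonic kidney (adenovirus-transformed) cells; 40 hr cpd, 37 °C; CellTiter-Glo ATP luminescence. Norm: DMSO = 0, 100 uM tamoxifen = 100% inhibition. Hill-fit AC50.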

Test [7] in a line: Cell Viability - HepG2 (AID 433).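 Further: potency means the concentration at half of the fitted maximal effect; potency for ATP loss meaning cytotoxicity.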 As to conditions: qHTS. The method, boiled down:
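Cytotoxicity is scored as loss of intracellular ATP in HepG2 cells exposed to compounds for 40 h. Concentration-response curves, normalized to DMSO and 100 uM tamoxifen, give AC50 values.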

The nature of test [8]: Cell Viability - MRC5 (AID 434).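 Further: potency means the concentration at half of the fitted maximal effect; cells exposed to compound for 40 hours at 37 °C; potency reflects cytotoxicity seen as loss of intracellular ATP.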 Conditions: MRC5 lung fibroblast viability, qHTS. The method, boiled down: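 ATP luminescence read-out (CellTiter-Glo, 20 min RT) after 40 hr, 37 °C compound exposure of 1500 MRC5 cells/well. Data normalized to DMSO (basal) and 100 uM tamoxifen (100% inhibition); AC50 from standard Hill equation.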
A short description of test [9]: Cell Viability - SK-N-SH (AID 435).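 Further: potency means the concentration at half of the fitted maximal effect; compound exposure lasted 40 h at 37 °C.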 Conditions: SK-N-SH neuroblastoma cell viability qHTS. Summed up:
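Cells seeded at 1500 per well and incubated 5 hr at 37 °C. Compound added, then 40 hr at 37 °C. CellTiter-Glo added, 20 min at room temperature, luminescence read.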

Cytochrome P450 1A2 (Homo sapiens), sequence (P05177 whole entry, looked up): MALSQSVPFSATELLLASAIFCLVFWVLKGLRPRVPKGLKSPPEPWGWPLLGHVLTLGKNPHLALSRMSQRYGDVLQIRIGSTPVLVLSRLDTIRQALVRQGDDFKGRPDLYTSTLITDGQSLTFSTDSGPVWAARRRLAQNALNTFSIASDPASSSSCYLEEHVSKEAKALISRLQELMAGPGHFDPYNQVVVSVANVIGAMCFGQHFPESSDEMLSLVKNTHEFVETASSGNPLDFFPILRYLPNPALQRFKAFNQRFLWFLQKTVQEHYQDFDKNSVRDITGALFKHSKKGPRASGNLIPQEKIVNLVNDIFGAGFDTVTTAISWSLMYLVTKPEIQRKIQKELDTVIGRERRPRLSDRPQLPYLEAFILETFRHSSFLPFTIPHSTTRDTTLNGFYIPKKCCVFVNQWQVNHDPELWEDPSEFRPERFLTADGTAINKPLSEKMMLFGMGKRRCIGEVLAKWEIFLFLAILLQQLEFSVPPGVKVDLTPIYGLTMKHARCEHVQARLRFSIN

On to `CN=C(NC#N)Nc1ccc(C2=NNC(=O)C[C@@H]2C)cc1`, for which the outcome in test [1] and in [4] was inactive. For the same compound, the Potency result in test [2] is “inactive and 39.8 µM (active)”. Besides, in [3] (at 38 µM (top of the series)), the activity change, negative = inhibition was -1.21% (inactive).
Consider `Cc1onc(-c2ccccc2)c1C(=O)N[C@@H]1C(=O)N2[C@@H]1SC(C)(C)[C@@H]2C(=O)O`, for which the outcome in test [1] and in test [4] was inactive. Also, the activity change, negative = inhibition in test [3] (at 17.2 µM (top of the series)) is 24.2% (inactive).
On to `CC(C)N=c1cc2n(-c3ccc(Cl)cc3)c3ccccc3nc-2cc1Nc1ccc(Cl)cc1`, for which, in test [2], the Potency entry is “inactive”. In addition, the activity change, negative = inhibition in test [3] (at 17.2 µM (top of the series)) was -120% (active). Besides, in [4], the result was inactive.
As to `CCCCC/C=C\C/C=C\CCCCCCCC(=O)O`, the Potency in [5], in [6], in test [7], in [8] and in test [9] was > 92 µM (inactive) each time.
On to `CCN(CC)Cc1cc(Nc2ccnc3cc(Cl)ccc23)ccc1O`, for which the outcome in test [1] and in test [4] was inactive.
`CC(=O)OCC(=O)[C@@]12OC3(CCCC3)O[C@@H]1C[C@H]1[C@@H]3CCC4=CC(=O)C=C[C@]4(C)[C@@]3(F)[C@@H](O)C[C@@]12C`: the outcome in test [1] and in test [4] was inactive.
As for `CCCCCCCC(=O)O`, the Potency in [5], in test [6], in test [7], in test [8] and in test [9] was > 92 µM (inactive) in each case.
On to `Cc1ccccc1`, for which the Potency in test [5], in [6], in test [7], in test [8] and in test [9] was > 92 µM (inactive) in each case.
Consider `CC(C)=O`, for which the Potency in test [5], in test [6], in test [7], in test [8] and in [9] was > 92 µM (inactive) in each case.
Turning to `CCCCCCCC/C=C\CCCCCCCC(=O)O`, the Potency in test [5], in [6], in test [7], in test [8] and in test [9] was > 92 µM (inactive) in each case.
On to `CC(=O)N[C@@H](CC(=O)O)C(=O)N[C@@H](CCC(=O)O)C(=O)O` (Ac-Asp-Glu-OH), for which the Potency entry in [2] is “inactive”. Moreover, in [3] (at 17.2 µM (top of the series)), the activity change, negative = inhibition is -12.3% (inactive). Moreover, in test [4], the call was inactive.
As for `CC1(C)S[C@@H]2[C@H](NC(=O)Cc3ccccc3)C(=O)N2[C@H]1C(=O)O`, the result in [1] and in test [4] was inactive. In test [3] (at 17.2 µM (top of the series)), the activity change, negative = inhibition was -9.19% (inactive) and 5.43% (inactive).
As for `CC1(C)S[C@@H]2[C@H](NC(=O)[C@@H](NC(=O)N3CCNC3=O)c3ccccc3)C(=O)N2[C@H]1C(=O)O`, the outcome in [1] and in [4] was inactive. The Potency entry in test [2] was “inactive”. Further, the activity change, negative = inhibition in [3] (at 17.2 µM (top of the series)) is -13.7% (inactive).
Take `Nc1c(Br)cc(Br)cc1CNC1CCC(O)CC1` (configuration not stated): the result in [1] and in [4] was inactive. The activity change, negative = inhibition in [3] (at 17.2 µM (top of the series)) was 0.0265% (inactive).
